Assay results from the supplement of paper PMC8975748.
Structures can show the parent of a compound that is named as a salt. ± gives the standard deviation of the averaged measurements.

Key:
[1] = test system: Saccharomyces cerevisiae BY4741 SeMeCo community; experiment: mean cell size (pixel area) (pixels); higher = larger cells; conditions: 10 µM; 24 h; SM minimal medium
Procedure, shortened: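 For 24 h, 70 µl of yeast culture diluted to OD600 = 0.3 from an overnight preculture at OD600 = 1.0 was kept in SM medium in 384-well plates acoustically predosed with drug, final 10 µM. The strain was Saccharomyces cerevisiae BY4741 forming a fluorescent community of four plasmids, each complementing one auxotrophy and carrying a fluorescent marker. Automated confocal microscopy of paraformaldehyde-fixed cells, analysed in Harmony, provided mean cell pixel area per well, which was averaged over 3 replicates. Same SeMeCo high-content imaging drug screen: Selleck FDA-approved drugs at 10 µM, 24 h in SM medium, 384-well plates, 3 replicates.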

[2] = test system: Saccharomyces cerevisiae BY4741 SeMeCo community; experiment: z-score of prototroph abundance vs DMSO median; higher = larger share of this subpopulation than in DMSO controls; conditions: 10 µM; 24 h; SM minimal medium; subpopulation (auxotrophy): Prototroph
Procedure, shortened: (§1)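 Scoring was based on each subpopulation's abundance, expressed as a z-score against the vehicle-well median. A Saccharomyces cerevisiae BY4741 community with four plasmids, each restoring one auxotrophy and encoding a distinct fluorescent protein, was pre-grown overnight to OD600 1.0, diluted to 0.3, and added at 70 µl to 384-well plates acoustically predosed with library drugs (10 µM final). It then grew 24 h in minimal SM medium before paraformaldehyde fixation and automated confocal microscopy, with single-auxotroph fluorescent strains setting thresholds and autofluorescence correction.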

[3] = test system: Saccharomyces cerevisiae BY4741 SeMeCo community; experiment: z-score of subpopulation abundance vs DMSO median, subpopulation auxotrophic for M; higher = larger share of this subpopulation than in DMSO controls; conditions: 10 µM; 24 h; SM minimal medium; subpopulation (auxotrophy): M
Procedure, shortened: as §1

[4] = test system: Saccharomyces cerevisiae BY4741 SeMeCo community; experiment: z-score of subpopulation abundance vs DMSO median, subpopulation auxotrophic for L; higher = larger share of this subpopulation than in DMSO controls; conditions: 10 µM; 24 h; SM minimal medium; subpopulation (auxotrophy): L
Procedure, shortened: as §1

[5] = test system: Saccharomyces cerevisiae BY4741 SeMeCo community; experiment: z-score of subpopulation abundance vs DMSO median, subpopulation auxotrophic for U; higher = larger share of this subpopulation than in DMSO controls; conditions: 10 µM; 24 h; SM minimal medium; subpopulation (auxotrophy): U
Procedure, shortened: as §1

[6] = test system: Saccharomyces cerevisiae BY4741 SeMeCo community; experiment: z-score of subpopulation abundance vs DMSO median, subpopulation auxotrophic for H; higher = larger share of this subpopulation than in DMSO controls; conditions: 10 µM; 24 h; SM minimal medium; subpopulation (auxotrophy): H
Procedure, shortened: as §1

[7] = test system: Saccharomyces cerevisiae BY4741 SeMeCo community; experiment: z-score of subpopulation abundance vs DMSO median, subpopulation auxotrophic for LU; higher = larger share of this subpopulation than in DMSO controls; conditions: 10 µM; 24 h; SM minimal medium; subpopulation (auxotrophy): LU
Procedure, shortened: as §1

[8] = test system: Saccharomyces cerevisiae BY4741 SeMeCo community; experiment: z-score of subpopulation abundance vs DMSO median, subpopulation auxotrophic for LM; higher = larger share of this subpopulation than in DMSO controls; conditions: 10 µM; 24 h; SM minimal medium; subpopulation (auxotrophy): LM
Procedure, shortened: as §1

[9] = test system: Saccharomyces cerevisiae BY4741 SeMeCo community; experiment: z-score of subpopulation abundance vs DMSO median, subpopulation auxotrophic for HM; higher = larger share of this subpopulation than in DMSO controls; conditions: 10 µM; 24 h; SM minimal medium; subpopulation (auxotrophy): HM
Procedure, shortened: as §1

[10] = test system: Saccharomyces cerevisiae BY4741 SeMeCo community; experiment: z-score of subpopulation abundance vs DMSO median, subpopulation auxotrophic for HU; higher = larger share of this subpopulation than in DMSO controls; conditions: 10 µM; 24 h; SM minimal medium; subpopulation (auxotrophy): HU
Procedure, shortened: as §1

[11] = test system: Saccharomyces cerevisiae BY4741 SeMeCo community; experiment: z-score of subpopulation abundance vs DMSO median, subpopulation auxotrophic for HL; higher = larger share of this subpopulation than in DMSO controls; conditions: 10 µM; 24 h; SM minimal medium; subpopulation (auxotrophy): HL
Procedure, shortened: as §1

[12] = test system: Saccharomyces cerevisiae BY4741 SeMeCo community; experiment: z-score of subpopulation abundance vs DMSO median, subpopulation auxotrophic for HUM; higher = larger share of this subpopulation than in DMSO controls; conditions: 10 µM; 24 h; SM minimal medium; subpopulation (auxotrophy): HUM
Procedure, shortened: as §1

[13] = test system: Saccharomyces cerevisiae BY4741 SeMeCo community; experiment: z-score of subpopulation abundance vs DMSO median, subpopulation auxotrophic for LUM; higher = larger share of this subpopulation than in DMSO controls; conditions: 10 µM; 24 h; SM minimal medium; subpopulation (auxotrophy): LUM
Procedure, shortened: as §1

[14] = test system: Saccharomyces cerevisiae BY4741 SeMeCo community; experiment: z-score of subpopulation abundance vs DMSO median, subpopulation auxotrophic for HLUM; higher = larger share of this subpopulation than in DMSO controls; conditions: 10 µM; 24 h; SM minimal medium; subpopulation (auxotrophy): HLUM
Procedure, shortened: as §1

[15] = test system: Saccharomyces cerevisiae BY4741 SeMeCo community; experiment: z-score of subpopulation abundance vs DMSO median, subpopulation auxotrophic for UM; higher = larger share of this subpopulation than in DMSO controls; conditions: 10 µM; 24 h; SM minimal medium; subpopulation (auxotrophy): UM
Procedure, shortened: as §1

[16] = test system: Saccharomyces cerevisiae BY4741 SeMeCo community; experiment: z-score of subpopulation abundance vs DMSO median, subpopulation auxotrophic for HLM; higher = larger share of this subpopulation than in DMSO controls; conditions: 10 µM; 24 h; SM minimal medium; subpopulation (auxotrophy): HLM
Procedure, shortened: as §1

Row | Structure (SMILES) | mean cell size [1] | z-score of prototroph abundance [2] | z-score of subpopulation abundance [3] | z-score of subpopulation abundance [4] | z-score of subpopulation abundance [5] | z-score of subpopulation abundance [6] | z-score of subpopulation abundance [7] | z-score of subpopulation abundance [8] | z-score of subpopulation abundance [9] | z-score of subpopulation abundance [10] | z-score of subpopulation abundance [11] | z-score of subpopulation abundance [12] | z-score of subpopulation abundance [13] | z-score of subpopulation abundance [14] | z-score of subpopulation abundance [15] | z-score of subpopulation abundance [16]
1 | Fc1ccc(C(c2ccc(F)cc2)N2CCN(C/C=C/c3ccccc3)CC2)cc1 [Flunarizine 2HCl] | 12.38 ± 0.06 | -1.16 | -0.21 | 2.04 | -0.07 | 0.98 | 0.52 | 1.5 | 1.01 | 0.97 | 0.64 | 0.51 | 1.42 | 1.3 | – | –
2 | O=c1ccc2cc(O)c(O)cc2o1 [Esculetin] | 12.7 ± 0.16 | – | 5.32 | 1.75 | -7.81 | 3.92 | -7.32 | 3.28 | 3.75 | -7.17 | 2.44 | -4.69 | – | -0.38 | -8.53 | –
3 | Cc1cccc(C)c1OCC(C)N (stereo not drawn) [Mexiletine HCl] | 12.3 ± 0.13 | – | -0.98 | -0.39 | 0.62 | -0.52 | 0.44 | -0.69 | -0.64 | 0.61 | -0.55 | – | -0.37 | -0.35 | -0.36 | -1.23
4 | CC[C@H](C)C(=O)O[C@H]1C[C@@H](C)C=C2C=C[C@H](C)[C@H](CC[C@@H]3C[C@@H](O)CC(=O)O3)[C@H]21 [Lovastatin] | 11.9 ± 0.13 | – | 0.85 | -0.96 | 0.87 | -0.06 | 0.16 | – | – | 0.59 | 0.97 | 1.12 | 0.48 | 0.35 | 1.08 | 0.86
5 | CN1C[C@@H]2C[C@H]1CN2c1cc2c(cc1F)c(=O)c(C(=O)O)cn2C1CC1 [Danofloxacin Mesylate] | – | – | 0.03 | -0.69 | – | 0.54 | -0.89 | -0.68 | -0.46 | -0.09 | -0.06 | -0.05 | -0.46 | -0.14 | 0 | -0.5
6 | Cc1ccccc1OCC(O)CO (stereo not drawn) [Mephenesin] | 12.23 ± 0.086 | – | 0 | 0.09 | -0.22 | -0.65 | -0.42 | 0.02 | -0.48 | -0.86 | – | – | – | -0.28 | -0.82 | -0.4
7 | Cc1cc(C)nc(NS(=O)(=O)c2ccc(N)cc2)n1 [Sulfamethazine Sodium Salt] | 12.28 ± 0.095 | 0.49 | -1.42 | 0.3 | -0.43 | 0.36 | -0.11 | -0.63 | -0.79 | 0.05 | – | -0.93 | -0.01 | – | -0.8 | -0.15
8 | Oc1c(Br)cc(Br)c2cccnc12 [Broxyquinoline] | – | -16.8 | 3.22 | 0.17 | -3.11 | 11.6 | 6.62 | 5.88 | 27.7 | 16.9 | 10.5 | 15.8 | – | 44.9 | 6.77 | –
9 | CC1(C)S[C@@H]2[C@H](NC(=O)[C@H](N)c3ccc(O)cc3)C(=O)N2[C@H]1C(=O)O [Amoxicillin Sodium] | 12.5 ± 0.31 | 0.37 | 0.97 | -0.33 | -0.06 | -0.8 | -0.7 | -1.17 | -0.22 | -0.71 | -1.14 | -0.13 | -0.05 | -0.2 | – | –
10 | CO[C@H]1C[C@@H]2CC[C@@H](C)[C@@](O)(O2)C(=O)C(=O)N2CCCC[C@H]2C(=O)O[C@H]([C@H](C)C[C@@H]2CC[C@H](n3cnnn3)[C@H](OC)C2)CC(=O)[C@H](C)/C=C(\C)[C@@H](O)[C@@H](OC)C(=O)[C@H](C)C[C@H](C)/C=C/C=C/C=C/1C [Zotarolimus(ABT-578)] | 13.94 ± 0.041 | -17.5 | -0.02 | 0.32 | 3.68 | 14.4 | 3.23 | 2.28 | 23.2 | – | 15.7 | 22.3 | – | 31.4 | 7.28 | 18.4
11 | Oc1c(Cl)cc(Cl)cc1Sc1cc(Cl)cc(Cl)c1O [Bithionol] | 12.4 ± 0.28 | -1.81 | -3.78 | -1.47 | 1.53 | – | 1.88 | -1.62 | -0.03 | 5.87 | 3.98 | 3.51 | 2.62 | – | -0.68 | 4.37
12 | N[C@H]1CONC1=O [L-Cycloserine] | – | -1.74 | -3.06 | 2.81 | -0.91 | 5.08 | 1.02 | 1.19 | 3.92 | 1.14 | 3.71 | 1.54 | 1.18 | 5.78 | -1.17 | 5.24
